This passage reports composite z-score and z-score results from PubChem BioAssay.

Active and inactive are the calls of the source.

For assay [1], the system named is Plasmodium falciparum Sir2 (PF13_0152, Sir2A). In words: pfSir2 binders on small-molecule microarrays, primary screen, biochemical, small-molecule microarray, 635 nm fluorescence (AID 1098).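 Note: score merges spot fluorescence intensity with its signal-to-noise ratio.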 Particulars: small-molecule microarray binding, fluorescence 635 nm; higher = more signal.
Assay [2] can be described thus: small-molecule microarray binders of probe aDKK1, primary screen, biochemical, biotinylated probe, 635/667 nm fluorescence (AID 1099).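 Note: score merges 667nm spot fluorescence with signal to noise across triplicate slides.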 To be noted: higher = more signal.
A short description of assay [3]: small-molecule microarray binders of probe aCHRDL2, primary screen, biochemical, biotinylated probe, 635/667 nm fluorescence (AID 1100). Particulars: higher = more signal.
Assay [4] is described as follows: splicing luciferase reporter signal modulators, primary screen, spliceosome inhibition project, cell-based, HEK293, splice +/- reporter (AID 1101).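 Note: HEK293 cells carrying a splicing-competent luciferase reporter gene; test concentration not given here.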 Particulars: luminescence, 24 h, higher = more signal, called active from +8 up or from −8 down.
The target of assay [5] is Fibroblast growth factor 10 (Homo sapiens) (UniProt O15520). The assay is described as follows: FGF10 binders on small-molecule microarrays, primary screen, biochemical, small-molecule microarray, 635 nm fluorescence (AID 1102). To be noted: FGF10 binding, fluorescence 635 nm, higher = more signal.
Assay [6] deals with glycogen synthase kinase-3 (GSK3A per assay name; protocol says GSK3B). In words: GSK3 binders on small-molecule microarrays, primary screen, biochemical, small-molecule microarray, 635 nm fluorescence, GSK3A (AID 1103). Note: the record names both GSK3A and GSK3B. To be noted: small-molecule microarray binding, fluorescence 635 nm; higher = more signal.
The target in assay [7] is Epidermal growth factor receptor (Homo sapiens) (UniProt P00533). In words: EGFR binders on small-molecule microarrays, primary screen, biochemical, small-molecule microarray, 635 nm fluorescence (AID 1104).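 Note: score merges 667 nm emission intensity with spot signal to noise over triplicate slides.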 To be noted: EGFR binding, higher = more signal.
Assay [8] has as its target Follistatin-related protein 3 (Homo sapiens) (UniProt O95633). The assay is described as follows: FSTL3 binders on small-molecule microarrays, primary screen, biochemical, small-molecule microarray, 635 nm fluorescence (AID 1105).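 Note: score merges emission near 667 nm and signal to noise per printed spot across three slides.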 Particulars: FSTL3 binding, higher = more signal.
Assay [9] concerns the target Dickkopf-related protein 1 (Homo sapiens) (UniProt O94907). In words: DKK1 binders on small-molecule microarrays, primary screen, biochemical, small-molecule microarray, 635 nm fluorescence scan (AID 1106).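 Note: score merges emission near 667 nm with signal to noise over three replicate slides.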 Particulars: DKK1 binding, higher = more signal.
In assay [10] the test system is Inhibin beta A chain (activin A). In words: INHBA (activin A) binders on microarrays, primary screen, biochemical, small-molecule microarray, 635 nm fluorescence scan (AID 1107).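 Note: mouse activin A protein probed at 4.33 µg/mL on printed slides; score merges bound-protein fluorescence near 667 nm with spot signal-to-noise.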 Particulars: small-molecule microarray binding, higher = more signal.
In assay [11] the test system is Human papillomavirus type 1a protein E7 (residues 44-93). The assay is described as follows: HPV1a E7 fragment binders on microarrays, primary screen, biochemical, small-molecule microarray, residues 44-93, 635 nm fluorescence (AID 1108).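 Note: E7 fragment applied at 1 µg/mL in TBST for 1 h at 4 C; score combines spot fluorescence with its signal to noise ratio.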 To be noted: small-molecule microarray binding, fluorescence 635 nm; higher = more signal.
Assay [12] in a line: modulators of HCV replicon luciferase signal, primary screen, HCV replication inhibitor project, Huh7 cells, luciferase reporter (AID 1109).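 Note: huh7 hepatoma cells harbouring a luciferase neomycin HCV replicon reporter; luciferase luminescence as measure of HCV replicon replication; test concentration not given here.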 Particulars: 48 h, higher = more signal.
In assay [13] the target is Left-right determination factor 2 (Homo sapiens) (UniProt O00292). The assay is described as follows: LEFTY2 binders on small-molecule microarrays, primary screen, biochemical, small-molecule microarray, 635 nm fluorescence scan (AID 1110). To be noted: LEFTY2 binding, higher = more signal.
The target of assay [14] is Calmodulin-1 (Homo sapiens) (UniProt P0DP23). The assay is described as follows: CALM1 binders on microarrays, EGTA buffer, profiling panel, biochemical, small-molecule microarray, Cy5-labelled CALM1 (AID 1111).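 Note: labelled calmodulin applied in Tris saline Tween buffer holding calcium plus EGTA and DTT.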 To be noted: Cy5-CALM1 binding fluorescence, higher = more signal.
Assay [15] has the same target. In words: calcium-bound CALM1 binders on microarrays, profiling panel, artefact control for SMM control-protein annotation, biochemical, small-molecule microarray, Cy5-labelled CALM1, plus calcium (AID 1112).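 Note: score merges spot fluorescence with signal to noise from triplicate slides.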 To be noted: Cy5-CALM1 binding fluorescence, higher = more signal.
Assay [16] in a line: small-molecule microarray binders of probe aWnt5a, primary screen, biochemical, biotinylated probe, 635/667 nm fluorescence (AID 1113).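 Note: score merges 667 nm fluorescence intensity with signal-to-noise per printed feature.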 Particulars: higher = more signal.
Assay [17] is described as follows: small-molecule microarray binders of probe aShh, primary screen, biochemical, biotinylated probe, 635/667 nm fluorescence (AID 1114).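 Note: probe is biotin-labelled aShh protein from a stem cell growth factor screen; measures binding of labelled protein to compounds printed on the slide; score merges feature fluorescence at 667 nm with signal-to-noise.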 To be noted: higher = more signal.
A short description of assay [18]: small-molecule microarray binders of probe aNog, primary screen, biochemical, biotinylated probe, 635/667 nm fluorescence (AID 1115).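 Note: probe is biotinylated aNog protein used at 0.15 µg/mL for 1 h at 4 C; z-score combines 667 nm fluorescence of each spot with its signal to noise.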 To be noted: higher = more signal.
For assay [19], the target named is Torsin-1A-interacting protein 1 (Homo sapiens) (UniProt Q5JTV8). The assay is described as follows: LAP1 binders from COS7 cell lysate, primary screen, small-molecule microarray, 635/667 nm fluorescence (AID 1116). Particulars: COS7-hLAP1 lysate binding, 635 nm fluorescence, higher = more signal.
Assay [20] has as its target Alpha-bungarotoxin (Bungarus multicinctus) (UniProt P60615). The assay is described as follows: alpha-bungarotoxin binders on microarray, profiling panel, artefact control for SMM control protein annotation, biochemical, small-molecule microarray, Alexa647 label, 635/667 nm fluorescence (AID 1117). Particulars: alpha-BTX-A647 binding fluorescence, higher = more signal.

Sequence of Dickkopf-related protein 1 (Homo sapiens) (O94907 whole entry, looked up): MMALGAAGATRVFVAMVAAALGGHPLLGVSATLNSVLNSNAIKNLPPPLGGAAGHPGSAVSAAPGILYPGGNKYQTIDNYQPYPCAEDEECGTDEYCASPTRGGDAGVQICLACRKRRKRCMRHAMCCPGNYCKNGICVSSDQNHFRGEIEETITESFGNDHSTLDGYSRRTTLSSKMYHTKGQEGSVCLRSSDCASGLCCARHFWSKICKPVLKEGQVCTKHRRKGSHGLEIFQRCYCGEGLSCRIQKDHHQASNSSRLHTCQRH
Sequence of Alpha-bungarotoxin (Bungarus multicinctus) (P60615 whole entry, looked up): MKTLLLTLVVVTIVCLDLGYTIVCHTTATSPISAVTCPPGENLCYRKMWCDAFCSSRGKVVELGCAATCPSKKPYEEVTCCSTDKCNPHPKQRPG
Sequence of Fibroblast growth factor 10 (Homo sapiens) (O15520 whole entry, looked up): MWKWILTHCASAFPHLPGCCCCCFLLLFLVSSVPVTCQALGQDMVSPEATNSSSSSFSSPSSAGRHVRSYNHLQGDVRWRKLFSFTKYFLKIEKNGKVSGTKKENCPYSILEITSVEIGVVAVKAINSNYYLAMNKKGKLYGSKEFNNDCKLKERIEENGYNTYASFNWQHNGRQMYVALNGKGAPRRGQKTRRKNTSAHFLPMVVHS
Sequence of Torsin-1A-interacting protein 1 (Homo sapiens) (Q5JTV8 whole entry, looked up): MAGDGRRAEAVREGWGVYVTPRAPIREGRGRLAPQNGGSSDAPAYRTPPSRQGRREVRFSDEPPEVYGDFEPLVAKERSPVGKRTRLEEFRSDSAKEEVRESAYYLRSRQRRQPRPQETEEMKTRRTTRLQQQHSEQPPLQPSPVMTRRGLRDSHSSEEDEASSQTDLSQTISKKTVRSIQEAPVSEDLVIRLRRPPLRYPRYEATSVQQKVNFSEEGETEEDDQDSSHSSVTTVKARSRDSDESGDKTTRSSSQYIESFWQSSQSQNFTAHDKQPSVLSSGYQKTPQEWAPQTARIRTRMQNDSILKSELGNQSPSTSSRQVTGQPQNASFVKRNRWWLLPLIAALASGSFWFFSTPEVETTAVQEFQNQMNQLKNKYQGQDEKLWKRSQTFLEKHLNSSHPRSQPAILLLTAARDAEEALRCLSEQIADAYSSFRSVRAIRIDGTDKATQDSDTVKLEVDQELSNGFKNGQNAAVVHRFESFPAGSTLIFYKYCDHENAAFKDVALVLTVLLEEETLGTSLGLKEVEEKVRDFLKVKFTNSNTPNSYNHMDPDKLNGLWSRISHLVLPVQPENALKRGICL
Sequence of Follistatin-related protein 3 (Homo sapiens) (O95633 whole entry, looked up): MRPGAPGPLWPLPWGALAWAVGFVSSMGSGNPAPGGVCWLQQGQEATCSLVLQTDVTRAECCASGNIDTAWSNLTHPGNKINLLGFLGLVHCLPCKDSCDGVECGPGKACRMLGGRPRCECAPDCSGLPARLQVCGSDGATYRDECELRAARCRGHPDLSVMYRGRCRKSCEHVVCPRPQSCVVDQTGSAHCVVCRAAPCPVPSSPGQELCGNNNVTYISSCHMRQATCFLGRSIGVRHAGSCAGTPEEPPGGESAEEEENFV
Sequence of Left-right determination factor 2 (Homo sapiens) (O00292 whole entry, looked up): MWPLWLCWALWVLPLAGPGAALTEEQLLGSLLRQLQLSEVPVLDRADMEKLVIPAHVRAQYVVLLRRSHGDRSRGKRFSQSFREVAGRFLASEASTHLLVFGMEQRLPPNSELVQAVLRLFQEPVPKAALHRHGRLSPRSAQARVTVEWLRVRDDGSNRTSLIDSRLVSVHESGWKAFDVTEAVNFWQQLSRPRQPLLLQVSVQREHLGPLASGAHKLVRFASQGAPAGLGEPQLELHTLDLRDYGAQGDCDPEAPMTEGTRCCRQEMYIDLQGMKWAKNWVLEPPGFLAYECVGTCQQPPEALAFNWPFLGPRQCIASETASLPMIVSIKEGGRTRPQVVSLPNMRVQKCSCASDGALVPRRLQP
Sequence of Epidermal growth factor receptor (Homo sapiens) (P00533 whole entry, looked up): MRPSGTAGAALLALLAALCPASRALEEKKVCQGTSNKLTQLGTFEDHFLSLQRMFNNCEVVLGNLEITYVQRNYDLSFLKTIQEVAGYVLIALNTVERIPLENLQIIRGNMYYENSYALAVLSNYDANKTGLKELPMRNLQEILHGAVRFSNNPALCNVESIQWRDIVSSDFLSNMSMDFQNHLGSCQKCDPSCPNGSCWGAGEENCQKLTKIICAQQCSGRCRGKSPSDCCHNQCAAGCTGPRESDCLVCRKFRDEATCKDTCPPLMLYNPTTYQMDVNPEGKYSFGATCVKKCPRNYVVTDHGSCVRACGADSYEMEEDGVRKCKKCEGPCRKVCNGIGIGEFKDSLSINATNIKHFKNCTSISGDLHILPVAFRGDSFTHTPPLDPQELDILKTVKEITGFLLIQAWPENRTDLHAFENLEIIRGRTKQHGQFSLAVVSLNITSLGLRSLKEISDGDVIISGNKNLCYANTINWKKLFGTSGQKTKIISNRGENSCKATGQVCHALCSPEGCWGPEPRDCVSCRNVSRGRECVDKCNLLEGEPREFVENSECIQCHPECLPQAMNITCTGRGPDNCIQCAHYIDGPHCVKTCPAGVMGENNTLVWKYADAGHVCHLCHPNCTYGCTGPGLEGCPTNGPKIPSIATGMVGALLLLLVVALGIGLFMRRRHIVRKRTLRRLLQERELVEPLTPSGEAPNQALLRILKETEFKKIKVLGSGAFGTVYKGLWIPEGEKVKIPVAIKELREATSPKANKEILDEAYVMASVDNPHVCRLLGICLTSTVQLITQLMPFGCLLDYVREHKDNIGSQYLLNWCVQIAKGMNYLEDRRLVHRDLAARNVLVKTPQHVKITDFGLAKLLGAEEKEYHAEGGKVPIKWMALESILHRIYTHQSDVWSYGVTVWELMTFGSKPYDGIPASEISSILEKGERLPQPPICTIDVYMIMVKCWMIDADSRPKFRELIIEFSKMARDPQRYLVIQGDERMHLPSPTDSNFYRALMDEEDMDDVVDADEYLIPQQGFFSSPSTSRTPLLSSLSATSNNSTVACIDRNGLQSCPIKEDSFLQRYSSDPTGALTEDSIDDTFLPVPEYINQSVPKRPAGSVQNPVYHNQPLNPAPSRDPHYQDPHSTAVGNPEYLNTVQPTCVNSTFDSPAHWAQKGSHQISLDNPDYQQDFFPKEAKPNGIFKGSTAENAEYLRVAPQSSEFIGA

As for `CCOC(=O)C1=CC[C@@H](c2ccccc2)N(S(=O)(=O)c2ccc(C)cc2)[C@H]1c1ccc(CC)cc1`, the composite z-score was 0.375 in assay [1]; 0.961 in assay [2]; 0.538 in assay [3]; 0.393 in assay [5]; 1.17 in [6]; 0.221 in assay [7]. In addition, the composite z-score in [8] was 0.395; in [9] it was -0.112; in assay [10] it was 0.965; in [11] it was 1.4; in [13], 0.353; in assay [14], 1.21. Moreover, the composite z-score in assay [15] is 0.511; in assay [16], -0.0384; in assay [17], -0.264; in [18], 0.733; in assay [19], 0.331; in [20], 0.569. Moreover, the z-score in assay [4] was 0.425 (inactive); in assay [12], -1.8.
`OCC1C=C(/C=C/c2ccccc2)CN1Cc1ccccc1Br` (stereo not given): the composite z-score is 1.1 in [1]; 0.296 in [2]; -0.241 in assay [3]; 1.18 in assay [5]; 0.86 in assay [6]; 0.357 in assay [7]. The composite z-score in assay [8] is 1.37; in assay [9] it was 1.12; in [10], 0.692; in assay [11], -0.119; in assay [13], 1.14; in assay [14], 0.776. In addition, the composite z-score in assay [15] is -0.265; in [16], 0.0375; in [17], -0.0553; in assay [18], -0.266; in [19], 0.289; in assay [20], 1.12. Further, the z-score is 0.103 (inactive) in assay [4] and -1.92 in assay [12].
In the case of `CC(C)[C@@H](C(=O)O)n1cc(C2(O)CCCCC2)nn1`, the composite z-score is 0.221 in assay [1]; -0.184 in assay [2]; -0.55 in assay [3]; 0.928 in assay [5]; 1.09 in assay [6]; 0.15 in assay [7]. For the same compound, the composite z-score is 0.457 in [8]; 0.301 in assay [9]; -0.352 in assay [10]; 0.875 in assay [11]; 0.21 in assay [13]; 0.539 in assay [14]. Further, the composite z-score was 0.0141 in assay [15]; -0.201 in assay [16]; -0.0738 in assay [17]; -0.0809 in assay [18]; 0.563 in assay [19]; 0.184 in assay [20]. Further, the z-score was -0.291 (inactive) in assay [4] and -0.465 in assay [12].
With `COc1ccc([Si](C)(C)[C@@H]2[C@@H](CC(=O)N3Cc4ccccc4C[C@H]3CO)O[C@]3(C(=O)N(Cc4cccc(N5CCC5=O)c4)c4ccccc43)[C@H]2C)cc1`, the composite z-score in assay [1] is 1.22; in assay [2], -0.0652; in assay [3] it was 0.119; in [5], 0.48; in assay [6] it was 0.611; in assay [7] it was 0.73. In addition, the composite z-score worked out at 0.692 in assay [8]; 0.641 in assay [9]; 0.886 in [10]; 1.12 in assay [11]; 0.558 in [13]; 0.18 in assay [14]. Moreover, the composite z-score in assay [15] is 0.0915; in [16], -0.1; in assay [17], -0.0709; in assay [18] it was 0.0001; in [19], 0.111; in assay [20], 1.08. The z-score was -0.432 (inactive) in assay [4] and -3.58 in [12].
`CC(C)CNC(=O)[C@@]1(Cc2ccccc2I)c2ccccc2C(=O)N(Cc2ccccc2C(F)(F)F)[C@H]1c1ccc(CO)cc1`: the composite z-score was -0.164 in assay [1]; 0.104 in assay [2]; 0.836 in assay [3]; 0.122 in [5]; -0.95 in [6]; -1.17 in [7]. Also, the composite z-score was -0.978 in assay [8]; -0.822 in assay [9]; 0.598 in assay [10]; 0.476 in [11]; -1.3 in assay [13]; -0.512 in assay [14]. Also, the composite z-score was -0.157 in assay [15]; -0.176 in assay [16]; 1.98 in assay [17]; 0.978 in [18]; 0.146 in [19]; -0.124 in [20]. For the same compound, the z-score in assay [4] was 0.368 (inactive); in assay [12], -0.908.
